Source: the supplement of paper PMC10849652
Targets with a hit are over-represented here; the source holds about 7,900 in all. About 0.6% of all pairs of compound and target were hits.

Legend:
Experiment in all cases: log2 fold change, soluble protein after heating vs DMSO (PISA); higher = thermal stabilisation; K562 cells, 10 uM, 30 min; active = over 0.2 and 3.5 SD of the protein, either way, in both replicates (recomputed)
[1] = compound: CS(=O)(=O)c1ccc(-c2cnc(N)c(C(=O)Nc3ccccc3)n2)cc1
Outline: (§1)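 K562 cells at 2×10^6 cells/mL were treated with 10 μM compound for 30 min. Aliquots were heated for 3 min across 48°C-58°C, pooled, and extracted in PBS with 0.5% NP-40 at 4°C; soluble protein was the supernatant after 21,000xg for 90 min. Soluble protein was quantified by TMTpro 16plex LC-MS/MS with channel sums equalised, and reported as log2 fold change in thermal stability against DMSO controls, with values from duplicates.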

crizotinib = compound: C[C@@H](Oc1cc(-c2cnn(C3CCNCC3)c2)cnc1N)c1c(Cl)ccc(F)c1Cl [crizotinib]
Outline: as §1

[2] = compound: C[C@@H]1COCCN1C2=NC(=NC(=C2)C3(CC3)S(=O)(=O)C)C4=C5C=CNC5=CC=C4
Outline: as §1

[3] = compound: C[C@H](C1=CC=C(C=C1)C(=O)NC2=C3C=CNC3=NC=C2)N
Outline: as §1

duvelisib = compound: C[C@H](Nc1ncnc2nc[nH]c12)c1cc2cccc(Cl)c2c(=O)n1-c1ccccc1 [duvelisib]
Outline: as §1

gandotinib = compound: Cc1cc(Nc2cc(CN3CCOCC3)c3nc(C)c(Cc4ccc(Cl)cc4F)n3n2)n[nH]1 [gandotinib]
Outline: as §1

tozasertib = compound: Cc1cc(Nc2cc(N3CCN(C)CC3)nc(Sc3ccc(NC(=O)C4CC4)cc3)n2)n[nH]1 [tozasertib]
Outline: as §1

[4] = compound: Cc1cc(SCc2sc(-c3ccc(C(F)(F)F)cc3)nc2C)ccc1OCC(=O)O
Outline: as §1

doramapimod = compound: Cc1ccc(-n2nc(C(C)(C)C)cc2NC(=O)Nc2ccc(OCCN3CCOCC3)c3ccccc23)cc1 [doramapimod]
Outline: as §1

ispinesib = compound: Cc1ccc(C(=O)N(CCCN)[C@@H](c2nc3cc(Cl)ccc3c(=O)n2Cc2ccccc2)C(C)C)cc1 [ispinesib]
Outline: as §1

bafetinib = compound: Cc1ccc(NC(=O)c2ccc(CN3CC[C@H](N(C)C)C3)c(C(F)(F)F)c2)cc1Nc1nccc(-c2cncnc2)n1 [bafetinib]
Outline: as §1

[5] = compound: Cc1cccc(CC(=O)N2CCc3c2ccc(-c2cn(C)c4ncnc(N)c24)c3F)n1
Outline: as §1

nilotinib = compound: Cc1cn(-c2cc(NC(=O)c3ccc(C)c(Nc4nccc(-c5cccnc5)n4)c3)cc(C(F)(F)F)c2)cn1 [nilotinib]
Outline: as §1

[6] = compound: Cc1nc(Nc2n[nH]c3c2CN(C(=O)N[C@H](CN(C)C)c2ccccc2)C3(C)C)c2sccc2n1
Outline: as §1

dasatinib = compound: Cc1nc(Nc2ncc(C(=O)Nc3c(C)cccc3Cl)s2)cc(N2CCN(CCO)CC2)n1 [dasatinib]
Outline: as §1

[7] = compound: Cc1ncc(-c2ccnc(Nc3ccc(S(C)(=O)=O)cc3)n2)n1C(C)C
Outline: as §1

[8] = compound: Cn1cc(-c2ccc3c(c2)CCN3C(=O)Cc2cccc(C(F)(F)F)c2)c2c(N)ncnc21
Outline: as §1

[9] = compound: Cn1cc(-c2ccc3nnc(C(F)(F)c4ccc5ncccc5c4)n3n2)cn1
Outline: as §1

tipifarnib = compound: Cn1cncc1[C@@](N)(c1ccc(Cl)cc1)c1ccc2c(c1)c(-c1cccc(Cl)c1)cc(=O)n2C [tipifarnib]
Outline: as §1

mubritinib = compound: FC(F)(F)c1ccc(/C=C/c2nc(COc3ccc(CCCCn4ccnn4)cc3)co2)cc1 [mubritinib]
Outline: as §1

Measured: log2 fold change

UBE2J1 (UniProt Q9Y385)
UniProt Q9Y385, sequence (Q9Y385 whole entry, looked up): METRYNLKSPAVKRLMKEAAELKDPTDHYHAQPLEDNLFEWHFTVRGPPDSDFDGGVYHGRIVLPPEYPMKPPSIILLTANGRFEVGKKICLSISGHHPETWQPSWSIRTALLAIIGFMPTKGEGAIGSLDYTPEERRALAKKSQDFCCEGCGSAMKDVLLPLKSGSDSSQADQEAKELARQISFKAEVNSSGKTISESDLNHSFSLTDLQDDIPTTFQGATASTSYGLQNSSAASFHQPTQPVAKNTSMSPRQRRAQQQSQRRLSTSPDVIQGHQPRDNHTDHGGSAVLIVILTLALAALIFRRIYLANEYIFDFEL
inactive: [1] 0.06 | crizotinib -0.172 | [2] 0.026 | [3] -0.043 | duvelisib 0.179 | gandotinib -0.151 | tozasertib 0.026 | [4] -0.01 | doramapimod -0.26 | ispinesib -0.016 | bafetinib 0.108 | [5] 0.023 | nilotinib -0.076 | [6] -0.09 | dasatinib -0.028 | [7] -0.189 | [8] -0.053 | [9] 0.003 | tipifarnib -0.056 | mubritinib 0.132

TRAPPC11 (UniProt Q7Z392)
inactive: [1] -0.004 | crizotinib 0.008 | [2] 0.051 | [3] 0.075 | duvelisib 0.043 | gandotinib -0.047 | tozasertib 0.021 | [4] 0.1 | doramapimod 0.028 | ispinesib -0.079 | bafetinib 0.065 | [5] 0.05 | nilotinib -0.098 | [6] -0.129 | dasatinib -0.159 | [7] 0.01 | [8] -0.04 | [9] -0.03 | tipifarnib -0.06 | mubritinib 0.04

UGDH (UniProt O60701)
inactive: [1] -0.106 | crizotinib 0.079 | [2] 0.041 | [3] -0.161 | duvelisib 0.061 | gandotinib -0.064 | tozasertib 0.046 | [4] 0.049 | doramapimod -0.106 | ispinesib 0.165 | bafetinib 0.018 | [5] 0.062 | nilotinib -0.045 | dasatinib -0.043 | [7] -0.24 | [8] 0.151 | [9] 0.09 | tipifarnib -0.034 | mubritinib 0.202
active: [6] -0.377

WASHC2A (UniProt Q641Q2)
active: crizotinib -0.28
inactive: [1] 0.025 | [2] -0.033 | [3] 0.137 | duvelisib -0.061 | gandotinib 0.012 | tozasertib 0.062 | [4] -0.047 | doramapimod 0.062 | ispinesib -0.229 | bafetinib -0.078 | [5] -0.025 | nilotinib 0.002 | [6] -0.039 | dasatinib 0.022 | [7] -0.012 | [8] -0.088 | [9] 0.035 | tipifarnib 0.052 | mubritinib 0.004

TMEM70 (UniProt Q9BUB7)
UniProt Q9BUB7, sequence (Q9BUB7 whole entry, looked up): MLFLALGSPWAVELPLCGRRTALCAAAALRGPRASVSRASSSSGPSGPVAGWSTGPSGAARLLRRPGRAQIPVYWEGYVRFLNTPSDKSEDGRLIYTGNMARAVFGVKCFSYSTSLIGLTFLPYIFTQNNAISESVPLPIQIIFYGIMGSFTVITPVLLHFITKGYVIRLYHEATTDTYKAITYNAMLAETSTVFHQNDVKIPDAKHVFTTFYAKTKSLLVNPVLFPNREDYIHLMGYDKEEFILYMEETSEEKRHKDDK
inactive: [1] 0.025 | crizotinib -0.096 | [2] 0.035 | [3] 0.002 | duvelisib -0.016 | gandotinib -0.08 | tozasertib -0.016 | [4] 0.087 | doramapimod -0.017 | ispinesib -0.243 | bafetinib -0.141 | [5] 0.026 | nilotinib 0.028 | [6] -0.003 | dasatinib -0.094 | [7] 0.018 | [8] 0.06 | [9] 0.023 | tipifarnib -0.02 | mubritinib 0.017

TPP1 (UniProt O14773)
inactive: [1] 0.025 | [2] 0.022 | [3] -0.026 | duvelisib 0.056 | gandotinib 0.049 | tozasertib -0.009 | [4] -0.016 | doramapimod 0.008 | ispinesib -0.189 | [5] 0.007 | nilotinib 0.008 | [6] -0.031 | dasatinib -0.051 | [7] 0.022 | [8] -0.025 | [9] 0 | tipifarnib 0.049 | mubritinib -0.001
active: crizotinib -0.371 | bafetinib -0.48

UBA6
inactive: [1] 0.05 | crizotinib 0.024 | [2] 0.047 | [3] -0.017 | duvelisib -0.007 | gandotinib -0.039 | tozasertib 0.05 | [4] 0.078 | doramapimod -0.038 | ispinesib 0.014 | bafetinib 0.009 | [5] 0.036 | nilotinib 0.062 | [6] -0.137 | dasatinib -0.035 | [7] -0.024 | [8] 0.016 | [9] -0.024 | tipifarnib -0.075
active: mubritinib 0.228

TOP2A isoform 4 (UniProt P11388)
UniProt P11388, sequence (P11388 whole entry, looked up): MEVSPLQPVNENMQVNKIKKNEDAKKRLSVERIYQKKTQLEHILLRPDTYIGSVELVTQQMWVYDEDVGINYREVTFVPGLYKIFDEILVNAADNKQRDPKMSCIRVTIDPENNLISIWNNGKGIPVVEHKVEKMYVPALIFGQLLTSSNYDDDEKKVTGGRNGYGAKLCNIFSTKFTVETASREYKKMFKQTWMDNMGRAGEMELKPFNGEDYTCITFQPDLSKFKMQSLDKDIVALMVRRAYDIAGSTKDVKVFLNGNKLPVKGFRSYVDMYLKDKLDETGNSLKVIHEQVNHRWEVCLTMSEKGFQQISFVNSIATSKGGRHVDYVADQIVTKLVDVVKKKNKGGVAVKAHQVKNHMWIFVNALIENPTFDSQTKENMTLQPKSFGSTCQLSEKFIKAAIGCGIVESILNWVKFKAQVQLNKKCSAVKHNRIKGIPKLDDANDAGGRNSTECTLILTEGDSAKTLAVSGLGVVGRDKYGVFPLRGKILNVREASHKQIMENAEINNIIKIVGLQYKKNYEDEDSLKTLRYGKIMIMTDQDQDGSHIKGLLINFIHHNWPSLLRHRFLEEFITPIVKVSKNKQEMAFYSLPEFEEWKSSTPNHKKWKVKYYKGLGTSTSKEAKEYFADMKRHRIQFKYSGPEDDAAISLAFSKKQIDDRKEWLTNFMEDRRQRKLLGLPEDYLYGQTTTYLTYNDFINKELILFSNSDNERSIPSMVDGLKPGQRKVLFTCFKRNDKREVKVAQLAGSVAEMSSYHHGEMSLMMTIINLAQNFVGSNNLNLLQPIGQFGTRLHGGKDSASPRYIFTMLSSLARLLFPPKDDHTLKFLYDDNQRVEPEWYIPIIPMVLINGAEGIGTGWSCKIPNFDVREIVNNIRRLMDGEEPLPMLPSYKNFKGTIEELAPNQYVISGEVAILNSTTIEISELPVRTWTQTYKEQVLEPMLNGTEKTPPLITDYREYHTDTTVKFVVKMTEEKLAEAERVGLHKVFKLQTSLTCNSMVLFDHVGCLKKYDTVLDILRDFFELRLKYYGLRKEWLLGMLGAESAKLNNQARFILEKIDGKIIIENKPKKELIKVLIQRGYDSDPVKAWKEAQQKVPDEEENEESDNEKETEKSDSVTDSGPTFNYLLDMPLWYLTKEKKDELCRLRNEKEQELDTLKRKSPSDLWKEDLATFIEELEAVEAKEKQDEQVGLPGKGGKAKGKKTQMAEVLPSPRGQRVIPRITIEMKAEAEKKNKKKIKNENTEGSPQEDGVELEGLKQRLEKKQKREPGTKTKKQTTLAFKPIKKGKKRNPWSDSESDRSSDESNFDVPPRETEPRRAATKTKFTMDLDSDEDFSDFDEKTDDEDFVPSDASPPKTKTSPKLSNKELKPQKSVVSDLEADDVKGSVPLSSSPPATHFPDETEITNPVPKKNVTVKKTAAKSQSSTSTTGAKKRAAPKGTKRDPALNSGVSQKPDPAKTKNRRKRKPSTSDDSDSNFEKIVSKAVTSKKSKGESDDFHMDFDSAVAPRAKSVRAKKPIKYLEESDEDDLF
inactive: [1] -0.071 | crizotinib -0.157 | [2] -0.337 | [3] 0.559 | duvelisib -0.185 | gandotinib 0.158 | tozasertib -0.025 | [4] 0.015 | doramapimod 0.362 | ispinesib -0.376 | bafetinib 0.308 | [5] 0.092 | nilotinib -0.119 | [6] 0.033 | dasatinib 0.102 | [7] -0.11 | [8] -0.29 | [9] -0.324 | tipifarnib 0.104 | mubritinib -0.292

TSEN2 (UniProt Q8NCE0)
UniProt Q8NCE0, sequence (Q8NCE0 whole entry, looked up): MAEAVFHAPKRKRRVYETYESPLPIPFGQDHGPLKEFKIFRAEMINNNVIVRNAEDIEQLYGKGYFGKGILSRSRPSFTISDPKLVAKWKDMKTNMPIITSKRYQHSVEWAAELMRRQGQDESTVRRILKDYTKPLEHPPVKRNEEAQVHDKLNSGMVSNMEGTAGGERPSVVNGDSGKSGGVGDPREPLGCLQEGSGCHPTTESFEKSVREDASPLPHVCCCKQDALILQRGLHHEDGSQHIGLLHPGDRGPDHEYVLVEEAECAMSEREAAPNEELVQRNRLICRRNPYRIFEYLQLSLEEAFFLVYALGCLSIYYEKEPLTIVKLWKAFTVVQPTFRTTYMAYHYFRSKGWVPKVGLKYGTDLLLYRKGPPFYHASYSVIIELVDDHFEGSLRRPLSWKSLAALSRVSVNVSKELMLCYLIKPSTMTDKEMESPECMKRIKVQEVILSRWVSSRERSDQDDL
inactive: [1] -0.198 | crizotinib 0.052 | [2] 0.014 | [3] 0 | duvelisib 0.049 | gandotinib -0.127 | tozasertib -0.048 | [4] 0.056 | doramapimod -0.057 | ispinesib -0.074 | bafetinib 0.008 | [5] 0.032 | nilotinib -0.05 | [6] -0.112 | dasatinib -0.132 | [7] -0.034 | [8] 0.05 | [9] -0.013 | tipifarnib -0.005 | mubritinib -0.16

TNPO2 (UniProt O14787)
inactive: [1] 0.019 | crizotinib -0.153 | [2] 0.046 | [3] -0.037 | duvelisib 0.03 | gandotinib -0.059 | tozasertib 0.077 | [4] 0.048 | doramapimod 0.011 | ispinesib -0.14 | bafetinib -0.004 | [5] 0.129 | nilotinib -0.122 | [6] -0.111 | dasatinib -0.173 | [7] -0.087 | [8] -0.076 | [9] -0.011 | tipifarnib -0.011 | mubritinib 0.043

TNPO3 (UniProt Q9Y5L0)
UniProt Q9Y5L0, sequence (Q9Y5L0 whole entry, looked up): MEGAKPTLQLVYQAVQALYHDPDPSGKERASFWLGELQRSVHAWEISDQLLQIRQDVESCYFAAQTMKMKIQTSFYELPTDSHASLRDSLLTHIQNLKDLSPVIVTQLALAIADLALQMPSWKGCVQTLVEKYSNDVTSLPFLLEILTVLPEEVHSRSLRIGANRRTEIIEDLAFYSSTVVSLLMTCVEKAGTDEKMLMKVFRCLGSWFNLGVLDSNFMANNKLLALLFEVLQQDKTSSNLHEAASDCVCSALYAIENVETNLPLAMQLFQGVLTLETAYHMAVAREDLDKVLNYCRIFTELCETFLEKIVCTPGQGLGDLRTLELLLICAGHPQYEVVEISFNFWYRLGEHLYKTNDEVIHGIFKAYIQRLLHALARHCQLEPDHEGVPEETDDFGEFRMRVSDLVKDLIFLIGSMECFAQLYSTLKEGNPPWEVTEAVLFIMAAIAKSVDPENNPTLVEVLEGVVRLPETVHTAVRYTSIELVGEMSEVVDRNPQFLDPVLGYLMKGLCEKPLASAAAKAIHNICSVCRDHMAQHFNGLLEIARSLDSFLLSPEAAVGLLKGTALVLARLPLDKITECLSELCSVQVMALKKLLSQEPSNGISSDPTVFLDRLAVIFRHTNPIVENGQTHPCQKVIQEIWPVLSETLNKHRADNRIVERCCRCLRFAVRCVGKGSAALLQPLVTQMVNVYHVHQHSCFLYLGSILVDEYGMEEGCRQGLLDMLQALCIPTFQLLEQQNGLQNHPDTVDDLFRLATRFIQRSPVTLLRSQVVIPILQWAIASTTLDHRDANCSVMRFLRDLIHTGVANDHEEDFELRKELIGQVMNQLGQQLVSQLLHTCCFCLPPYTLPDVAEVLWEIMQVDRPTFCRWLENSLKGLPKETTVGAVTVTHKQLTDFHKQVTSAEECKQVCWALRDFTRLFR
inactive: [1] -0.028 | crizotinib -0.151 | [2] 0.025 | [3] -0.124 | duvelisib -0.008 | gandotinib -0.143 | tozasertib 0.087 | [4] 0.046 | doramapimod -0.046 | ispinesib 0.008 | bafetinib -0.057 | [5] 0.041 | nilotinib -0.052 | [6] -0.123 | dasatinib -0.103 | [7] -0.028 | [8] -0.001 | [9] -0.014 | tipifarnib -0.121 | mubritinib 0.061

TRAPPC13 isoform 5 (UniProt A5PLN9)
UniProt A5PLN9, sequence (A5PLN9 whole entry, looked up): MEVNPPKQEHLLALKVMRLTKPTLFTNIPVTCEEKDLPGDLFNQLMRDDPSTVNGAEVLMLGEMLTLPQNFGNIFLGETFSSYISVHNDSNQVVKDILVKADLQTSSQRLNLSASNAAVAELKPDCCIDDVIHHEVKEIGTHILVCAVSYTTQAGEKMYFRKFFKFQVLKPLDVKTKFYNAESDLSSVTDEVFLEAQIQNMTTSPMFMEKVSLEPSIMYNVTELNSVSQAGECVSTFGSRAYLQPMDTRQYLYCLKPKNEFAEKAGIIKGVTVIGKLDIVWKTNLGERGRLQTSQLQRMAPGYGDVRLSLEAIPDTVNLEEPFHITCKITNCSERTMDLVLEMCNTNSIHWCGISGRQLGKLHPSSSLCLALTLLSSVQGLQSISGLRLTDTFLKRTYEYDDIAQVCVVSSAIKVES
inactive: [1] -0.037 | crizotinib -0.054 | [2] 0.067 | [3] 0.009 | duvelisib 0.02 | gandotinib -0.007 | tozasertib -0.028 | [4] 0.087 | doramapimod 0.047 | ispinesib 0.032 | bafetinib 0.11 | [5] 0.149 | nilotinib -0.019 | [6] 0 | [7] -0.056 | [8] 0.002 | [9] -0.112 | tipifarnib -0.011 | mubritinib 0.057
active: dasatinib -0.346

VPS39 (UniProt Q96JC1)
UniProt Q96JC1, sequence (Q96JC1 whole entry, looked up): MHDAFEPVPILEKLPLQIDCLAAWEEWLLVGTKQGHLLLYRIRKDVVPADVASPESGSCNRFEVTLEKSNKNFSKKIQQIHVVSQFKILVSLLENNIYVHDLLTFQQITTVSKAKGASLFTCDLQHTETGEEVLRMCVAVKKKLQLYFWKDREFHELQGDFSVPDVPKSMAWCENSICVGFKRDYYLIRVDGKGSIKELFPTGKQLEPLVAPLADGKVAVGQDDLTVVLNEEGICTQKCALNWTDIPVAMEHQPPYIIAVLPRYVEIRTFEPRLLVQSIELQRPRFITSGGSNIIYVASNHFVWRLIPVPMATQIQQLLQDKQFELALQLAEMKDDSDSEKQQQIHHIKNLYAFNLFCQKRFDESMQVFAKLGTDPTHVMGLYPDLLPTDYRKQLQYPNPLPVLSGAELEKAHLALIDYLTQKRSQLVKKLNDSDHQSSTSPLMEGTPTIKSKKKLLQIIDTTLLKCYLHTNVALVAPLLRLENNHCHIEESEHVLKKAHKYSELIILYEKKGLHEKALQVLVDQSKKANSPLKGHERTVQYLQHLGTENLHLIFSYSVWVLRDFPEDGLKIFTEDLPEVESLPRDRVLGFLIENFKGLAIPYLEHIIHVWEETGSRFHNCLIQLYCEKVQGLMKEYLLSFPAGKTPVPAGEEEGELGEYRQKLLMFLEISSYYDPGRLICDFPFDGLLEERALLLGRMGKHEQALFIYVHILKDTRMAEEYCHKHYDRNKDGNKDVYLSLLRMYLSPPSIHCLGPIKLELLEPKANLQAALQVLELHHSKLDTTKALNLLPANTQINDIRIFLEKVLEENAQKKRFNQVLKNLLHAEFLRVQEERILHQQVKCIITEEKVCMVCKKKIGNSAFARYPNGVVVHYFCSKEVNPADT
active: crizotinib -0.239
inactive: [1] -0.037 | [2] 0.026 | [3] 0.021 | duvelisib 0.011 | gandotinib -0.126 | tozasertib -0.033 | [4] 0.025 | doramapimod 0.008 | ispinesib -0.187 | bafetinib -0.032 | [5] 0.069 | nilotinib -0.019 | [6] -0.068 | dasatinib -0.15 | [7] -0.017 | [8] 0.033 | [9] 0.003 | tipifarnib -0.058 | mubritinib 0.027

WDR11 (UniProt Q9BZH6)
inactive: [1] -0.064 | crizotinib -0.007 | [2] 0.111 | [3] 0.059 | duvelisib 0.029 | gandotinib -0.291 | tozasertib -0.049 | [4] -0.051 | doramapimod 0.056 | ispinesib -0.133 | bafetinib 0.063 | [5] -0.067 | nilotinib -0.229 | [6] 0.051 | dasatinib 0.056 | [7] -0.121 | [8] -0.018 | [9] 0.046 | tipifarnib 0.038 | mubritinib 0.051

WDR62 isoform 4 (UniProt O43379)
active: gandotinib -0.204
inactive: [1] 0.064 | crizotinib -0.137 | [2] 0.07 | [3] -0.064 | duvelisib 0.011 | tozasertib -0.068 | [4] -0.016 | doramapimod -0.057 | ispinesib -0.02 | bafetinib -0.193 | [5] 0.016 | nilotinib -0.149 | [6] -0.041 | dasatinib -0.107 | [7] -0.083 | [8] 0.009 | [9] 0.032 | tipifarnib 0.002 | mubritinib 0.024
